PubChem BioAssay AID743105 (Vanderbilt Specialized Chemistry Center, 2013)
Active and inactive are the calls of the source. How the calls were made is not given here.

Biological target: Muscarinic acetylcholine receptor M4 (Homo sapiens) (UniProt P08173)
Test: off-target M4 muscarinic calcium response – cell-based, CHO-K1 hM4/Gqi5, Fluo-4 calcium flux, ACh EC20, counter-screen for M5 NAM project (AID 743105)
Settings: series mostly up to 30 µM

Sequence of Muscarinic acetylcholine receptor M4 (Homo sapiens) (P08173 whole entry, looked up): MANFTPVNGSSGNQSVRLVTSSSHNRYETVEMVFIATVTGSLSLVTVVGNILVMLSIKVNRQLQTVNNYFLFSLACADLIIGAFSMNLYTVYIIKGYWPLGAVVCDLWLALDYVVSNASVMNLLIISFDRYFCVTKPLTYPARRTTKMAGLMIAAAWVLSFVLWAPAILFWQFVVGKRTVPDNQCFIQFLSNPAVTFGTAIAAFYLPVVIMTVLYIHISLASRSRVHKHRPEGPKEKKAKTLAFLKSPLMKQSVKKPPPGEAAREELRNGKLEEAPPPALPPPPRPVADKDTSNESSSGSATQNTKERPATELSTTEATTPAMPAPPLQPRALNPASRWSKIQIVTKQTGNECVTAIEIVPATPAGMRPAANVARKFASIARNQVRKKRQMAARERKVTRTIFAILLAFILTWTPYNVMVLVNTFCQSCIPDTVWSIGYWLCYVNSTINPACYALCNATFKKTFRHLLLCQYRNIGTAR

Structure (SMILES)	outcome
O=C(c1ccc(F)c(F)c1)N1CCN2C(=O)c3ccccc3[C@@]12c1ccc(Cl)cc1	inactive
O=C(c1ccc(F)c(F)c1)N1CCN2C(=O)c3ccccc3C12c1ccc(Cl)cc1 (stereo not given)	inactive
O=C(c1ccc(F)cc1)N1CCN2C(=O)c3ccccc3C12c1ccccc1 (stereo not given)	inactive
O=C(c1ccc(F)c(F)c1)N1CCN2C(=O)c3ccccc3C12c1ccccc1 (stereo not given)	inactive
O=C(c1cc(F)cc(F)c1)N1CCN2C(=O)c3ccccc3C12c1ccc(Cl)cc1 (stereo not given)	inactive
